How the values were obtained:
Assay in all cases: log2 ratio of Biotin-Ahx-Ub-VS probe labelling (fragment/DMSO); higher = less target engagement (more negative = stronger competition), active = hit call of the paper (q ≤ 0.05, log2 ratio ≤ -1)
Settings in all cases: compound concentration: 200 uM; treatment time: 3 h
USP42 = biological target: T1, USP42 (UniProt Q9H9J4)
T1 sequence (whole entry): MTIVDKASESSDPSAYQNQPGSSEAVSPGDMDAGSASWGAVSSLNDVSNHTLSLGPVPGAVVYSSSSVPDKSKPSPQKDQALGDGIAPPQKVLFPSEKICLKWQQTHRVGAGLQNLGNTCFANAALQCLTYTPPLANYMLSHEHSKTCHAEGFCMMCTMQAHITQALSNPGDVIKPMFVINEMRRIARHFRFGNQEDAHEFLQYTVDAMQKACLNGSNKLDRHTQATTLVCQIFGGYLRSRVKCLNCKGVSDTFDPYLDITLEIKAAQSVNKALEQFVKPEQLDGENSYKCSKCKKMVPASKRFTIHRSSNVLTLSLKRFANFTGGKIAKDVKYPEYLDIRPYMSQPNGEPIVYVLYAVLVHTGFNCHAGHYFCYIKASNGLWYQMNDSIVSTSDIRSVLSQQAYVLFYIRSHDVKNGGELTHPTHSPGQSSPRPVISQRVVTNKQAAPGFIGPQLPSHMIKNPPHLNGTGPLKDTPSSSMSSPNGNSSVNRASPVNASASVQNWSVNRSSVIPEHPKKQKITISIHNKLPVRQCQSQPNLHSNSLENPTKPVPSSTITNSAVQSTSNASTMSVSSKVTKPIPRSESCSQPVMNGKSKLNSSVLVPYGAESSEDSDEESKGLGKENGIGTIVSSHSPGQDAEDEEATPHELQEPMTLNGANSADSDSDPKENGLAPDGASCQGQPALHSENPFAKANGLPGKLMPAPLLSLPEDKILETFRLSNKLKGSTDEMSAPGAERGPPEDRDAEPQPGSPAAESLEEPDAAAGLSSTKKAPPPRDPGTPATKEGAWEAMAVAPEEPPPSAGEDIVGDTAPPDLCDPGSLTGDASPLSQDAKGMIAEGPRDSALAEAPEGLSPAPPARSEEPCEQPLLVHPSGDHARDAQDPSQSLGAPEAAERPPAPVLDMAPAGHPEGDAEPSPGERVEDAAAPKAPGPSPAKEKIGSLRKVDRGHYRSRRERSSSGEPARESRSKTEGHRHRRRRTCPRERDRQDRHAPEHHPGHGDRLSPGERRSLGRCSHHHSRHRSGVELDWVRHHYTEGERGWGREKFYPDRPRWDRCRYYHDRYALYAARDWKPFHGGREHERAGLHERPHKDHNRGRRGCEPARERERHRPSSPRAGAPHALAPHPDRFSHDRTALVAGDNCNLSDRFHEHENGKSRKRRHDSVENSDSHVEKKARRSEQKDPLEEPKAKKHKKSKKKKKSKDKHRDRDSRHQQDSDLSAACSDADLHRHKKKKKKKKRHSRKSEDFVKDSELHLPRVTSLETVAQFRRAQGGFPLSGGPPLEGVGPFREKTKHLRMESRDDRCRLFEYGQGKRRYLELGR
Outline: (§1)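 Each value is an average log2 ratio of fragment to vehicle, tested by unpaired t-test. The underlying Spectronaut label-free quantities were global-median-normalised, and only proteins with ≥2 unique peptides were included. Triplicate HEK293T lysate samples (495 µg) were exposed to fragment at 200 µM or vehicle for 3 h, then to Biotin-Ahx-Ub-VS at 0.5 µM final for 1 h, before NeutrAvidin enrichment of labelled DUBs, LysC and trypsin digestion, and diaPASEF LC-MS/MS.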

USP46 = USP46 (UniProt P62068)
USP46, sequence (P62068 whole entry): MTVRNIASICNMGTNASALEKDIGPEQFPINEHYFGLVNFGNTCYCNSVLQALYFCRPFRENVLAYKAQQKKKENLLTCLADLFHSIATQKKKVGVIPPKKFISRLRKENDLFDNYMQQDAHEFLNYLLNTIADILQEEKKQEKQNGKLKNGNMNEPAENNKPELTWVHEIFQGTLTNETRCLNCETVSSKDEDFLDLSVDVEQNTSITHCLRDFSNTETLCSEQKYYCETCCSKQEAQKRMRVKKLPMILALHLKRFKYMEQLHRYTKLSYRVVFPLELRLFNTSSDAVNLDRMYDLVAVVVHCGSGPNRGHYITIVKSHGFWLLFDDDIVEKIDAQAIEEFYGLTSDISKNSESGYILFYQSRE
Outline: as §1

USP47 = biological target: T2, USP47 (UniProt Q96K76)
T2 sequence (whole entry): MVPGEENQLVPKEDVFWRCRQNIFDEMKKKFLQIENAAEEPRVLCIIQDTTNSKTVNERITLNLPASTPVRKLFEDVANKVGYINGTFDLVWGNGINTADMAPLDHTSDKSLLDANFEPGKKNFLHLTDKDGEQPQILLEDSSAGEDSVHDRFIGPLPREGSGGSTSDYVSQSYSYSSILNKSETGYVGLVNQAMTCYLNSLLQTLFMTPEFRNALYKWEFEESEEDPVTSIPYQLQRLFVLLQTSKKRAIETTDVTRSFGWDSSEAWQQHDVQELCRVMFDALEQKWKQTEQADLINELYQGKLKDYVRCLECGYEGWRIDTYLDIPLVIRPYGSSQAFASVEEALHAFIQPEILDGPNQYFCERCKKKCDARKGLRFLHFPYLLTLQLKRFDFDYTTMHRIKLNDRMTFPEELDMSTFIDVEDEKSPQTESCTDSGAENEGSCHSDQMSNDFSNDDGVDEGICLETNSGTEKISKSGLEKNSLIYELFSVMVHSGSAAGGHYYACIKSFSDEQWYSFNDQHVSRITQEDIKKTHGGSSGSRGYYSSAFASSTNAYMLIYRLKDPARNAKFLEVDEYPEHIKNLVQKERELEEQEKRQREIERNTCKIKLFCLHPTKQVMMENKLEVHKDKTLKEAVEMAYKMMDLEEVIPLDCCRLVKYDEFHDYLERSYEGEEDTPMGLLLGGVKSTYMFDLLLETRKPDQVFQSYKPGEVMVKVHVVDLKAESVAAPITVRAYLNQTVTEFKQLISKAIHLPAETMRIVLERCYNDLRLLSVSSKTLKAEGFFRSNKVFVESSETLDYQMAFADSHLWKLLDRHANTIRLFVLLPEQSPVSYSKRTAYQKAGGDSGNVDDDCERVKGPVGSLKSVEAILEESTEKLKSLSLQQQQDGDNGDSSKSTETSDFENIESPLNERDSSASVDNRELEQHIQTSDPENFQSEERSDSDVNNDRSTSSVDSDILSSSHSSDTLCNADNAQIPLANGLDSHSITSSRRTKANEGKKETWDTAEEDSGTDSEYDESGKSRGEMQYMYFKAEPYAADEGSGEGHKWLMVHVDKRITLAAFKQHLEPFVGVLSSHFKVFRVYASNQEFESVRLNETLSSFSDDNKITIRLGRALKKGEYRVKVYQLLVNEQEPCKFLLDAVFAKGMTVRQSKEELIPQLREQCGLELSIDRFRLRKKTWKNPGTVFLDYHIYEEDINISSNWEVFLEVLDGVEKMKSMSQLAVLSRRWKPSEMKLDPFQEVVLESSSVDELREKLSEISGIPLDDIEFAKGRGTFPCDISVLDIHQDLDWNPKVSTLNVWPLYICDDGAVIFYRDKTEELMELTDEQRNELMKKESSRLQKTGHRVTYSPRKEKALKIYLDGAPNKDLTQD
Outline: as §1

USP48 = biological target: T3, USP48 (UniProt Q86UV5)
T3 sequence (whole entry): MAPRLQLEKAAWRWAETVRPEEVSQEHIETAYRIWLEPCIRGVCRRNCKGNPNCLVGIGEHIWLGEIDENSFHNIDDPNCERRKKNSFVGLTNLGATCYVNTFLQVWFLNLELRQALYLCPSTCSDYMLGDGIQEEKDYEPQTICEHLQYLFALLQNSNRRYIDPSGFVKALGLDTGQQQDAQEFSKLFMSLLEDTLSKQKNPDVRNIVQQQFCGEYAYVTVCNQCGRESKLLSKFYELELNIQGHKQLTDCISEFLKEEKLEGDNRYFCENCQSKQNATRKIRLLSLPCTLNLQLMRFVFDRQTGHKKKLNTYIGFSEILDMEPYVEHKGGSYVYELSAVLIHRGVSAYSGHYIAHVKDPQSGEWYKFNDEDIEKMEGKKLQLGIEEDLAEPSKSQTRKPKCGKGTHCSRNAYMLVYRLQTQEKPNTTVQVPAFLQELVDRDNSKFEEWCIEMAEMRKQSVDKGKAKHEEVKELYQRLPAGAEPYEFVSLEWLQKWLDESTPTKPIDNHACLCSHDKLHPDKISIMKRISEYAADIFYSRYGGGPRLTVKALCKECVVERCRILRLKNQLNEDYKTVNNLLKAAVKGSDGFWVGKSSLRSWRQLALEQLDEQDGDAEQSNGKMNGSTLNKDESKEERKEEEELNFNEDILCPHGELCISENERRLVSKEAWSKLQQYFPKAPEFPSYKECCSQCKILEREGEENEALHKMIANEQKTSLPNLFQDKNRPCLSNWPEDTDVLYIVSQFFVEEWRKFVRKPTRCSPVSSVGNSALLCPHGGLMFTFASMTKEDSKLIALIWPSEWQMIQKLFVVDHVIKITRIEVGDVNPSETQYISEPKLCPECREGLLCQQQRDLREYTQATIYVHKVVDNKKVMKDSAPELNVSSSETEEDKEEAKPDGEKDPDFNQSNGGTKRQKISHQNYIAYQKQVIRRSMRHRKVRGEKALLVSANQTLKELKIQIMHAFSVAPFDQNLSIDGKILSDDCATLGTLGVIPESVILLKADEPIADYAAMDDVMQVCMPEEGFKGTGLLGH
Outline: as §1

USP5 = biological target: T4, USP5 (UniProt P45974)
T4 sequence (whole entry): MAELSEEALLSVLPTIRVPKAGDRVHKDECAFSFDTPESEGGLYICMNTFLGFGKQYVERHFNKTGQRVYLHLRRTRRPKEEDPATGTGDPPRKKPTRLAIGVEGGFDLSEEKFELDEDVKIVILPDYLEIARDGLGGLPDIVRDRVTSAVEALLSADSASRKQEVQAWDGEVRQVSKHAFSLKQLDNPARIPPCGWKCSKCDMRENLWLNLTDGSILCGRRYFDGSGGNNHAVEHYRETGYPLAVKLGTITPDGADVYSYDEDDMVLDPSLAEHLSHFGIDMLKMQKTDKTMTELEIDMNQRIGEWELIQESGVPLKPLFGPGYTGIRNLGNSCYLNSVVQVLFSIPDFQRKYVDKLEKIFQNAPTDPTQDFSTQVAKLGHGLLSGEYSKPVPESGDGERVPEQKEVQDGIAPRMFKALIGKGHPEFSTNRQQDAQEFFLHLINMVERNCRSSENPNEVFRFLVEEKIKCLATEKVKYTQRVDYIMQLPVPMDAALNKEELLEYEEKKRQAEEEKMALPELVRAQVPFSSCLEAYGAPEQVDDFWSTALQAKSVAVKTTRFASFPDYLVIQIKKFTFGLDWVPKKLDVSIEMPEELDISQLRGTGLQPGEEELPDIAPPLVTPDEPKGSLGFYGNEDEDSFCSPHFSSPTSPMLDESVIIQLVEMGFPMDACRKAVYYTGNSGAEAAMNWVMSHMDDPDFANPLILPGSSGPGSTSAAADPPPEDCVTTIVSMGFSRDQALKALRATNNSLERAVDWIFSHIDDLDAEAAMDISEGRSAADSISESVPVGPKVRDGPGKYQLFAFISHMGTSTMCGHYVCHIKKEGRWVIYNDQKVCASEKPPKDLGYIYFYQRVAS
Outline: as §1

USP54 = USP54 (UniProt Q70EL1)
USP54, sequence (Q70EL1 whole entry): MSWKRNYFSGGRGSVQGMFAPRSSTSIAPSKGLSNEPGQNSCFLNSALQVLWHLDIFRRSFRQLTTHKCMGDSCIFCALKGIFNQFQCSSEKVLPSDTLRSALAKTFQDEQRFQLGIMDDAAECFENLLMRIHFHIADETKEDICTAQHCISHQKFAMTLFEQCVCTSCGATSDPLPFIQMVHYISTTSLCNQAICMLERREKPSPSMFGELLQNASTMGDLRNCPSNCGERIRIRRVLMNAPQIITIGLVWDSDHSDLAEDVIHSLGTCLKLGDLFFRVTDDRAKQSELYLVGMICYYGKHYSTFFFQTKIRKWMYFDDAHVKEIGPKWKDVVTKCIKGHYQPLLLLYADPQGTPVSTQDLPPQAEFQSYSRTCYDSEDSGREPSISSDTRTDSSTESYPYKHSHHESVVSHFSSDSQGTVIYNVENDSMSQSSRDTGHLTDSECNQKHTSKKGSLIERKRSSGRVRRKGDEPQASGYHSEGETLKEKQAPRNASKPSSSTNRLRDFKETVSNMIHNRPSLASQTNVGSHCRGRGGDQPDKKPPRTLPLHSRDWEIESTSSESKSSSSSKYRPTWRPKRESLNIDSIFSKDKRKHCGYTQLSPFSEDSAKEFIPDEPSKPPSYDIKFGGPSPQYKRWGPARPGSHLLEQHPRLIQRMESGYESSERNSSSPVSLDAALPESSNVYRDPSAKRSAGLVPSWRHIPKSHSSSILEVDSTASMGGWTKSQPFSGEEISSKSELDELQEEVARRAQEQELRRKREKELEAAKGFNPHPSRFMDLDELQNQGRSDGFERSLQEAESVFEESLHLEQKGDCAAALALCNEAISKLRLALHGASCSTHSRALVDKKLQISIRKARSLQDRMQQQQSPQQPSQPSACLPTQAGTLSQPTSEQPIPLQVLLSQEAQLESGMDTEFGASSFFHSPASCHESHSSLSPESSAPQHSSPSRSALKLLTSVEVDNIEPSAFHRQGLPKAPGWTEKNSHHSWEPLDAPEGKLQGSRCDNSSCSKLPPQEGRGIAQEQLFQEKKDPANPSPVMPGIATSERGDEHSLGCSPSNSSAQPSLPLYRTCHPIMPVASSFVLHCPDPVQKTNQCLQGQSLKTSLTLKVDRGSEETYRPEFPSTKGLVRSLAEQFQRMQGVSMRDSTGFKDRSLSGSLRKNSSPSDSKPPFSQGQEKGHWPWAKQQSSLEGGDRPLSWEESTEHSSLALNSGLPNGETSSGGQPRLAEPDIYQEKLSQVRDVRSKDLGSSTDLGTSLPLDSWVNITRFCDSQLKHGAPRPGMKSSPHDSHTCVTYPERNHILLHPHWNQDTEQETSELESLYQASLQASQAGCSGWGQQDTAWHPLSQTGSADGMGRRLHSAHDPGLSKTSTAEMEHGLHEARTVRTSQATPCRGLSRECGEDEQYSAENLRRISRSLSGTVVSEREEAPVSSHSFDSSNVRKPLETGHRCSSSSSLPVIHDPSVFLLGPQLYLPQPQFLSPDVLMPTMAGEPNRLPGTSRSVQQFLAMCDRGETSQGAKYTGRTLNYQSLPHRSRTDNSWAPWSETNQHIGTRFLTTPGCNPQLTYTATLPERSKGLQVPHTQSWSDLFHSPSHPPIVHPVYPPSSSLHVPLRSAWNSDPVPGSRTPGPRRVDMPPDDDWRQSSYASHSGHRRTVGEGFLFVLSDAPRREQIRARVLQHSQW
Outline: as §1

USP7 = USP7 (UniProt Q93009)
USP7, sequence (Q93009 whole entry, looked up): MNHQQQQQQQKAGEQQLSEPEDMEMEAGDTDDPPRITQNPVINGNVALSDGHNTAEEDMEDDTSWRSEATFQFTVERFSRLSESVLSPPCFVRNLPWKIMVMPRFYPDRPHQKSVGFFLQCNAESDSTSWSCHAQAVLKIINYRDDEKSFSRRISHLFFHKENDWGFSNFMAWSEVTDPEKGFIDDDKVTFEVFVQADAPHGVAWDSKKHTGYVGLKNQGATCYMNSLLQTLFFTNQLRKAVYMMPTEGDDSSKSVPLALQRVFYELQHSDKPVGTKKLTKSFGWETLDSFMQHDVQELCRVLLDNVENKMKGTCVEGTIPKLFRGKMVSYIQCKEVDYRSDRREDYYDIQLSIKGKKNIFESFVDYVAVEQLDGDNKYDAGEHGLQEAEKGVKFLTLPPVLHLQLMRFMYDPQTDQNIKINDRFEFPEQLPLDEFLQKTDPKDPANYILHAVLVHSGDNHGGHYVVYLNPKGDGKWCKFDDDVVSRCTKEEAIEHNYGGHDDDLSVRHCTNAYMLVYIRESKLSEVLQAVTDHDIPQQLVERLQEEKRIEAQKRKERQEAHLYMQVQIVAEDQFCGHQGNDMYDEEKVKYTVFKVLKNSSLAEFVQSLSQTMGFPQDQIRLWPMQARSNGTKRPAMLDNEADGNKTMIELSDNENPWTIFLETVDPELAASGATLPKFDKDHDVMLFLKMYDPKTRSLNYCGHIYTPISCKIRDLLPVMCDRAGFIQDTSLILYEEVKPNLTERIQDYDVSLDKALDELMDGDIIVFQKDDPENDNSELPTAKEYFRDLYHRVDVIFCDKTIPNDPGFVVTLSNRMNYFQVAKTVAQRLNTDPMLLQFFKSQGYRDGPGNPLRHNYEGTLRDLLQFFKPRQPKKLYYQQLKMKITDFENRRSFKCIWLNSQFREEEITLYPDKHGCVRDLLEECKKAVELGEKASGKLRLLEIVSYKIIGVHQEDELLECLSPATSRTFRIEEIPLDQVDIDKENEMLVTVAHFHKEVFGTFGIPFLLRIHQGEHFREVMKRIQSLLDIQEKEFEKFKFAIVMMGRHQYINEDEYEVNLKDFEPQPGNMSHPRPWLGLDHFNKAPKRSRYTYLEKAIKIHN
Outline: as §1

USP8 = biological target: T5, USP8 (UniProt P40818)
T5 sequence (whole entry): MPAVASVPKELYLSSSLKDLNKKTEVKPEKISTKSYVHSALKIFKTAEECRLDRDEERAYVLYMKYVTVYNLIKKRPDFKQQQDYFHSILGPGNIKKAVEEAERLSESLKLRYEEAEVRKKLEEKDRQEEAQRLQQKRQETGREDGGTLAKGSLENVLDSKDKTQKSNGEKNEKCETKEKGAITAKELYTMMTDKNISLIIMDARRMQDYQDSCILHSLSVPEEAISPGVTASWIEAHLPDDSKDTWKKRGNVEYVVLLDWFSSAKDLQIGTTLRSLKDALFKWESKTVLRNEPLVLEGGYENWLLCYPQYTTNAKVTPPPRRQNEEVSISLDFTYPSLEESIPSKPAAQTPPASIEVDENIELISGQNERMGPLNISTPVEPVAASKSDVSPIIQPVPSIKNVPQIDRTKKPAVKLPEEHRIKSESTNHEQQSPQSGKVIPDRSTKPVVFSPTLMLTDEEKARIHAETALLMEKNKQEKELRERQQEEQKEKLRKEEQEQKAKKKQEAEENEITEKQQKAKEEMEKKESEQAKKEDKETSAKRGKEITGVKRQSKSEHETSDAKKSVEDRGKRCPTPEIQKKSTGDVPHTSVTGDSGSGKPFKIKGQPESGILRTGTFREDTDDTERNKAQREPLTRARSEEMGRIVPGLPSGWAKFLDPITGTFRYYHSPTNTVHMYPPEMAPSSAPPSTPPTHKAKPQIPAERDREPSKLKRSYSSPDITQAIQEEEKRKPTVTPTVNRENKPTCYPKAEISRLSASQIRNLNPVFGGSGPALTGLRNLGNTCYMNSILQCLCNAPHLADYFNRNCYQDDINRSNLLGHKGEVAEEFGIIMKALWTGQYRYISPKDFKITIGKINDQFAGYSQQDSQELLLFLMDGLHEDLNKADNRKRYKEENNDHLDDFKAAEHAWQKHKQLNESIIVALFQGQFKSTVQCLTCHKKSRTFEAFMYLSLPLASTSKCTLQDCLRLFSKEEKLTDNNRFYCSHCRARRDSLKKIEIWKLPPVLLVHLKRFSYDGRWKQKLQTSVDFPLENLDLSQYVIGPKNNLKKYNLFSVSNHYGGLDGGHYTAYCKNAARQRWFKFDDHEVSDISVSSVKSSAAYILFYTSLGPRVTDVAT
Outline: as §1

USP9X = USP9X (UniProt Q93008)
Outline: as §1

UniProt O00487 = biological target: UniProt O00487
UniProt O00487, sequence (O00487 whole entry): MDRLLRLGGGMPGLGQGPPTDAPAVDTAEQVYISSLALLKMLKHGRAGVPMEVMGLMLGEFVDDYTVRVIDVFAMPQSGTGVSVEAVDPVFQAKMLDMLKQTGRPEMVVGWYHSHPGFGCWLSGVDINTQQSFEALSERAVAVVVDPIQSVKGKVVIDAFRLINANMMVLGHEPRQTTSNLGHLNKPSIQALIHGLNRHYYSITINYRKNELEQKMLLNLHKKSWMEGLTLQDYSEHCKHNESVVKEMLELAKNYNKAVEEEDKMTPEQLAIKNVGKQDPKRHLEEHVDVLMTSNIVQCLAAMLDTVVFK
Outline: as §1

Measured: log2 ratio of Biotin-Ahx-Ub-VS probe labelling

CNC(=O)Cn1cc(NC(=O)CCl)cn1
inactive: USP42 -0.595 | USP46 0.000623 | USP47 0.0561 | USP48 0.0267 | USP5 -0.241 | USP54 0.48 | USP7 -0.438 | USP8 -0.282 | USP9X -0.287 | UniProt O00487 -0.0928

Reference: the supplement of paper PMC11732987, “Enantioselective OTUD7B fragment discovery through chemoproteomics screening and high-throughput optimisation” (Communications Chemistry, 2025)
